Drawing on PubChem BioAssay, this text covers growth inhibition, inhibition and outcome for 20 molecules.

Assay [1] is described as follows: antimalarial activity against Dd2 strain (AID 2302;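 active = growth inhibition above 50% at the single 2 µM test dose, taken to imply half-maximal potency below 2 µM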;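 note: 0% = DMSO untreated growth and 100% = chloroquine plus artemisinin killed control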). The following applies: P. falciparum Dd2 in RBCs, LDH growth readout, 72 h; at 2 µM; active compounds read high.
The nature of assay [2]: human hepatoma cell viability loss – ATP luminescence, cytotoxicity control for P. falciparum antimalarial project, primary screen (AID 2303;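 active = inhibition above 50%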;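 note: 0% = DMSO wells and 100% = digitonin-killed cells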). The following applies: HepG2 viability, 24-48 h, at 10 µM, active compounds read high.
Assay [3] concerns the target L-lactate dehydrogenase (Plasmodium falciparum (isolate CDC / Honduras)) (UniProt Q27743). Briefly: PfLDH activity inhibition – cell lysate, 3D7 strain, counter-screen for P. falciparum growth inhibition project (AID 2304).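 Note: 0% = vehicle and 100% = reference inhibitor.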 As to conditions: P. falciparum 3D7 crude extract, LDH APAD/NBT absorbance; at 2 µM; active compounds read high.
The nature of assay [4]: inhibition of 3D7 malaria parasite growth – strain 3D7 (AID 2306).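 Note: 0% = DMSO wells and 100% = chloroquine plus artemisinin control wells.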 As to conditions: P. falciparum 3D7 erythrocytic growth, LDH absorbance, 72 h; at 2 µM; active compounds read high.
Assay [5] has as its target Calcium-dependent protein kinase 1 (Plasmodium falciparum (isolate 3D7)) (UniProt P62344). In words: PfCDPK1 kinase inhibitors, biochemical, TCAMS library (AID 1159585; cut-off not given, nearly all actives have IC50 up to about 0.98 µM;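 note: inhibitors leave more ATP so luminescence rises with inhibition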). As to conditions: recombinant PfCDPK1, Kinase-Glo ATP depletion luminescence. (In Kinase-Glo more light means more ATP remaining.)
For assay [6], the target named is Plasmodium falciparum protein kinase 6 (PK6, PF3D7_1337100) (UniProt Q8IDW1). Briefly: PfPK6 kinase inhibitors, biochemical, TCAMS library (AID 1159586). As to conditions: recombinant PfPK6, Kinase-Glo ATP depletion luminescence.
Chain of Plasmodium falciparum protein kinase 6 (PK6, PF3D7_1337100) (Q8IDW1 1-305): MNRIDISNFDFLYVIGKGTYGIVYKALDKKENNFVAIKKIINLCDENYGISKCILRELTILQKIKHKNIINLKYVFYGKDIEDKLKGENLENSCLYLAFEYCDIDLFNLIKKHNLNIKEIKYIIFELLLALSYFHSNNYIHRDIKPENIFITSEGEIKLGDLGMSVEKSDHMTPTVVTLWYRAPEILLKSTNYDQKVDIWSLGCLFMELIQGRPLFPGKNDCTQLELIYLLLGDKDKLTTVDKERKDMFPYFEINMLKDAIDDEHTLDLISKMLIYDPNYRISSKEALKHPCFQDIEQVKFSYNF
Assay [7] has as its target Protein kinase 7 (PK7), Plasmodium falciparum 3D7 (PF3D7_0213400) (UniProt Q7YTF7). In words: inhibition of Plasmodium PK7 catalytic activity – biochemical, TCAMS antimalarial set, Kinase-Glo luminescence (AID 1159587). As to conditions: recombinant PfPK7, Kinase-Glo ATP depletion luminescence.
For assay [8], the target named is Calcium-dependent protein kinase 4 (Plasmodium falciparum (isolate 3D7)) (UniProt Q8IBS5). Briefly: PfCDPK4 kinase inhibitors, biochemical, TCAMS library (AID 1159588; cut-off not given, nearly all actives have IC50 up to about 0.91 µM). The following applies: recombinant PfCDPK4, Kinase-Glo ATP depletion luminescence.
Chain of Calcium-dependent protein kinase 4 (Plasmodium falciparum (isolate 3D7)) (Q8IBS5 whole entry, looked up): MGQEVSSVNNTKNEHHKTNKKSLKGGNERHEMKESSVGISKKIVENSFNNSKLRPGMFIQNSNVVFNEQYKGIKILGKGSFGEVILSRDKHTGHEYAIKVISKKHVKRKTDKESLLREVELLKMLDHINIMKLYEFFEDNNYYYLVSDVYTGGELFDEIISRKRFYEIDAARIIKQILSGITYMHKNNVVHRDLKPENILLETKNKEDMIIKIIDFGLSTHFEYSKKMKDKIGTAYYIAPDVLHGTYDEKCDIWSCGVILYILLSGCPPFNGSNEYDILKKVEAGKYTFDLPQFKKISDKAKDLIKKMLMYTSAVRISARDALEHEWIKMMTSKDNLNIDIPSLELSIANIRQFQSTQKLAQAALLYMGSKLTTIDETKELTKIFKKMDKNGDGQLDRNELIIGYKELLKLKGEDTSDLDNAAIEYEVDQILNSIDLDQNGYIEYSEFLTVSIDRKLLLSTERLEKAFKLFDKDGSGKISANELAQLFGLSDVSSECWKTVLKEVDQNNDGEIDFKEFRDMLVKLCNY

A number with no mark means an inactive call. For some of these results: Results with a measured potency or affinity are listed apart. Calls of active or inactive are those of the source. Unless noted, the rule behind the calls is not given here.

Chain of Protein kinase 7 (PK7), Plasmodium falciparum 3D7 (PF3D7_0213400) (Q7YTF7 1-343): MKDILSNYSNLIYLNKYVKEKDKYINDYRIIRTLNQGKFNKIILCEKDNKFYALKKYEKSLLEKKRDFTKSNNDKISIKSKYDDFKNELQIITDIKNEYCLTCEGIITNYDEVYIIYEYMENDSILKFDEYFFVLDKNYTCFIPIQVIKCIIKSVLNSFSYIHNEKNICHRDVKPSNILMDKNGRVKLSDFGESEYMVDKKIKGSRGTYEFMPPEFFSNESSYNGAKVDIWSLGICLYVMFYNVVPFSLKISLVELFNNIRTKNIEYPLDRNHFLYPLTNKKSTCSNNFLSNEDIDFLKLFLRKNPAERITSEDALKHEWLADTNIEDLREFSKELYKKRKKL
Chain of Calcium-dependent protein kinase 1 (Plasmodium falciparum (isolate 3D7)) (P62344 whole entry, looked up): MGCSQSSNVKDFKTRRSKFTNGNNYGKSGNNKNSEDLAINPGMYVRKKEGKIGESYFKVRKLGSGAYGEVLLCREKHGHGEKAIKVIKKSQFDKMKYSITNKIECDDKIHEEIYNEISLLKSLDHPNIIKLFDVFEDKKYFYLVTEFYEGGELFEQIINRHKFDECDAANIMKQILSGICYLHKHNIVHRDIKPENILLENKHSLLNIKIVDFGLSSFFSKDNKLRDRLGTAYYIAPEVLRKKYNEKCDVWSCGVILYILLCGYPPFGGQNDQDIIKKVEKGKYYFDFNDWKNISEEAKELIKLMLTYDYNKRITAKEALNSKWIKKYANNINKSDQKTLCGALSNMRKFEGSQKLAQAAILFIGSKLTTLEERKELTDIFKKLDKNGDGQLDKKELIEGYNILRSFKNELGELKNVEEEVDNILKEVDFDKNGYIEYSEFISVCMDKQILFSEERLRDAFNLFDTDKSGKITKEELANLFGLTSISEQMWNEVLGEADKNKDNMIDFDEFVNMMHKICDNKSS
Chain of L-lactate dehydrogenase (Plasmodium falciparum (isolate CDC / Honduras)) (Q27743 whole entry, looked up): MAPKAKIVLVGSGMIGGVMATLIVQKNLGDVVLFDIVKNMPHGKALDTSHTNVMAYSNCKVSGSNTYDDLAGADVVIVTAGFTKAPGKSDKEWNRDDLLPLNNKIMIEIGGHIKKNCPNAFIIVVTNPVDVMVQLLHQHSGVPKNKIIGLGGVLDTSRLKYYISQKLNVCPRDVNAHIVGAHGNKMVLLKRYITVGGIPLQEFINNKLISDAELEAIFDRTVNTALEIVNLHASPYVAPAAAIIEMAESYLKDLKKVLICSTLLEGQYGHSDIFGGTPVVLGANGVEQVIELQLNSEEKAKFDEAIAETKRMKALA

For orientation: inhibition means the change of the read-out against control, counted positive when it falls. As for `CCC(C)NS(=O)(=O)c1ccc2nc(Nc3ccc(C)c(Cl)c3)n(C(C)C(C)C)c2c1` (stereo not given), the growth inhibition in assay [1] and in assay [4] was 98% (active) in each case. Further, the inhibition was 22% in assay [2] and 1% in assay [3]. The outcome in assay [5], in assay [6], in assay [7] and in assay [8] was inactive.
As for `Cc1noc(C)c1-c1ccc(C(=C2CCCCCC2)c2ccc(O)cc2)cc1`, the growth inhibition in assay [1] is 96% (active); in assay [4] it was 100% (active). In addition, the figures for the inhibition in assay [2] and in assay [3] were -7% and 7%, respectively. Further, the result in assay [5], in assay [6], in assay [7] and in assay [8] was inactive.
`Cc1ccc(C(NC(=O)c2ccccc2)c2ccc3cccnc3c2O)cc1` (stereo not given): the growth inhibition in assay [1] is 72% (active); in assay [4], 92% (active). Further, the inhibition is 53% (active) in assay [2] and 7% in assay [3]. The outcome in assay [5], in assay [6], in assay [7] and in assay [8] was inactive.
For the molecule `Cc1cc2[nH]c(-c3ccc(C(=O)NCCCN4CCN(c5cccc(Cl)c5)CC4)s3)nc2cc1Cl`, the growth inhibition in assay [1] is 93% (active); in assay [4], 100% (active). Further, the inhibition is 7% in assay [2] and -1% in assay [3]. Moreover, the result in assay [5], in assay [6], in assay [7] and in assay [8] was inactive.
`COc1ccccc1CCNc1nc(C)cc(NCCC(=O)NCCOc2ccccc2)n1`: the values for the growth inhibition in assay [1] and in assay [4] were 14% and 85% (active), respectively. Also, the inhibition in assay [2] is 11%; in assay [3], -3%. Moreover, the outcome in assay [5], in assay [6], in assay [7] and in assay [8] was inactive.
On to `c1ccc2c(c1)ncc1c3ccccc3[nH]c21`, for which the growth inhibition in assay [1] was 36%; in assay [4] it was 95% (active). In addition, the inhibition in assay [2] is -1%; in assay [3], -6%. Besides, the outcome in assay [5], in assay [6], in assay [7] and in assay [8] was inactive.
On to `Cn1nc(C(F)(F)F)c(-c2ccc(F)cc2)c1NC(=O)Nc1ccc(F)cc1F`, for which the growth inhibition is 98% (active) in assay [1] and 100% (active) in assay [4]. Moreover, the figures for the inhibition in assay [2] and in assay [3] were 11% and -2%, respectively. Besides, the result in assay [5], in assay [6], in assay [7] and in assay [8] was inactive.
`COc1cc(C2Nc3ccc4ccccc4c3C3=C2C(=O)CC(C)(C)C3)ccc1Oc1ccc([N+](=O)[O-])cc1C#N` (stereo not given): the growth inhibition in assay [1] was 94% (active); in assay [4] it was 99% (active). Besides, the inhibition in assay [2] was 8%; in assay [3], -1%. Further, the outcome in assay [5], in assay [6], in assay [7] and in assay [8] was inactive.
Take `C#C[C@H]1O[C@@H](n2cnc3c(Nc4cc(Br)cc(C(F)(F)F)c4)ncnc32)[C@H](O)[C@@H]1O`: the results for the growth inhibition in assay [1] and in assay [4] were 56% (active) and 94% (active), respectively. Also, the inhibition in assay [2] is 21%; in assay [3], 4%. The outcome in assay [5], in assay [6], in assay [7] and in assay [8] was inactive.
Regarding `CCC[C@@H]([C@@H](CC1CCC(C)CC1)C(=O)N[C@@H](CCCCNC(=O)c1ccccn1)C(=O)Nc1nccs1)N(O)C=O` (stereo not given in full), the growth inhibition was 79% (active) in assay [1] and 101% (active) in assay [4]. Moreover, the inhibition in assay [2] was 25%; in assay [3] it was -1%. The outcome in assay [5], in assay [6], in assay [7] and in assay [8] was inactive.
Take `COc1ccc(OCCCN2CCN(CC(c3ccc(F)cc3)N3CCN(C(C)C)CC3)CC2)c2ccccc12` (stereo not given): the values for the growth inhibition in assay [1] and in assay [4] were 32% and 100% (active), respectively. The inhibition in assay [2] was 30%; in assay [3], -1%. The result in assay [5], in assay [6], in assay [7] and in assay [8] was inactive.
In the case of `CNCCNCc1ccc(-c2cccc(-c3nc4ccc(F)cc4[nH]3)c2)cc1`, the growth inhibition in assay [1] was 1%; in assay [4], 93% (active). Further, the inhibition is 10% in assay [2] and -1% in assay [3]. Besides, the result in assay [5], in assay [6], in assay [7] and in assay [8] was inactive.
Consider `CNc1ccc(CNCc2ccc(-c3ccc(-c4nc5c(C)cccc5[nH]4)s3)cc2)cc1`, for which the growth inhibition is 94% (active) in assay [1] and 101% (active) in assay [4]. Besides, the values for the inhibition in assay [2] and in assay [3] were 29% and -5%, respectively. Also, the result in assay [5], in assay [6], in assay [7] and in assay [8] was inactive.
As to `FC(F)(F)c1cccnc1N1CCC(Nc2nc3ccc(Cl)cc3[nH]2)CC1`, the growth inhibition in assay [1] is 39%; in assay [4] it was 93% (active). In addition, the results for the inhibition in assay [2] and in assay [3] were 32% and -2%, respectively. Also, the result in assay [5], in assay [6], in assay [7] and in assay [8] was inactive.
`Cc1noc(C)c1-c1cccc(CNCc2cccc(-c3cccc(-c4nc5ccc(C(F)(F)F)cc5[nH]4)c3)c2)c1`: the values for the growth inhibition in assay [1] and in assay [4] were 95% (active) and 101% (active), respectively. The inhibition is 18% in assay [2] and 5% in assay [3]. Moreover, the result in assay [5], in assay [6], in assay [7] and in assay [8] was inactive.
Regarding `COc1ccccc1CNc1ccnc(NCCc2cccc(C(F)(F)F)c2)n1`, the growth inhibition in assay [1] was 68% (active); in assay [4], 93% (active). For the same molecule, the inhibition in assay [2] was 39%; in assay [3], -4%. The outcome in assay [5], in assay [6], in assay [7] and in assay [8] was inactive.
Turning to `CN(C)c1ccc(OCCCCCCOc2ccccc2)cc1`, the growth inhibition in assay [1] is 68% (active); in assay [4], 85% (active). The results for the inhibition in assay [2] and in assay [3] were -7% and -5%, respectively. Moreover, the outcome in assay [5], in assay [6], in assay [7] and in assay [8] was inactive.
Turning to `COc1cccc(-c2[nH]c3ccccc3c2CN2CCC(c3c(C)cccc3C)CC2)c1`, the figures for the growth inhibition in assay [1] and in assay [4] were 24% and 99% (active), respectively. The figures for the inhibition in assay [2] and in assay [3] were 32% and 3%, respectively. For the same molecule, the outcome in assay [5], in assay [6], in assay [7] and in assay [8] was inactive.
Turning to `S=C(NCCCCCN1CCC(c2c[nH]c3ccccc23)CC1)Nc1cc(Cl)cc(Cl)c1`, the growth inhibition in assay [1] was 35%; in assay [4] it was 100% (active). Also, the inhibition is 25% in assay [2] and -4% in assay [3]. Further, the result in assay [5], in assay [6], in assay [7] and in assay [8] was inactive.
As for `Cc1cc(N[C@@H](CC(C)C)C(=O)NC2CCCC2)nc(NCC2CCCCC2)n1`, the growth inhibition in assay [1] was 88% (active); in assay [4], 101% (active). In addition, the inhibition in assay [2] was 8%; in assay [3], 0%. In addition, the result in assay [5], in assay [6], in assay [7] and in assay [8] was inactive.
